Compound activity deposited in PubChem BioAssay by Broad Institute.
Tg IFNy HTS = blocks Toxoplasma gondii growth in the presence of IFN-gamma; Toxoplasma gondii growth in IFN-gamma-treated host cells; stronger effect = lower value; 69,000 compounds, 3.8% hits; activity change, negative = inhibition, % (no concentration beside the values); in the data active means activity change below about -70%, passing the limit was not always enough;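 further: host cells are HeLa cells infected with Toxoplasma gondii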
Each line names hits and unclear results; the compound was inactive in the other large screens. Shown is part of a subset that was picked to be rich in hits.

CC(Cn1cncn1)NCCN1CCc2ccccc21 (stereo not given)	none
O=C(Nc1cccc(Cl)c1)c1c(O)c2cccnc2n(Cc2ccccc2)c1=O	none
Cc1ccc(NC(=O)c2cc3cccnc3n(Cc3ccc(F)cc3)c2=O)c(C)c1	none
CCc1cnc(N2CCC3C(C[C@@H](CN(C)C)N3C)C2)nc1 (stereo not given in full)	none
CCN1CCOCC2(CCCN(C(=O)c3ccc(C)nc3)C2)C1 (stereo not given)	none
c1ccc(OCC2CC3OCCN(Cc4cccnc4)C3C2)nc1 (stereo not given)	none
C=CCN1CC[C@@H]2[C@@H]1CCN2C(=O)c1cncc(C)c1	Tg IFNy HTS -98
Cc1nc2c(c(N3C[C@@H]4C[C@@H](C3)c3cccc(=O)n3C4)n1)CNC2	none
C=CCN1CC(C(=O)O)CN2CCN(C(=O)Cc3ccccc3)CC2C1 (stereo not given)	none
O=C(NCc1cccs1)c1c(O)c2cccnc2n(Cc2ccccc2)c1=O	Tg IFNy HTS -111
CC(C)CN1C[C@H](OCc2ccccn2)[C@@H]2OCCC[C@@H]21	none
Cc1ccc(NC(=O)c2c(O)c3cccnc3n(Cc3ccccc3)c2=O)c(C)c1	none
O=C(Nc1ccc(OC(F)(F)F)cc1)c1cc2cccnc2n(Cc2ccccc2F)c1=O	none
O=C(NCCc1ccccc1)c1cc2cccnc2n(Cc2ccccc2)c1=O	none
O=C(NCC1CCC2(CNCCOC2)O1)c1ccnnc1 (stereo not given)	none
COCCN1C[C@H](OCc2cccnc2)[C@@H]2COC[C@@H]21	none
COc1ccc(CNC(=O)c2cc3cccnc3n(Cc3ccccc3)c2=O)cc1	Tg IFNy HTS -74
O[C@H]1C[C@@H]2CN(Cc3cccn3-c3ccc(Cl)cn3)C[C@@H]2C[C@@H]1O	none
Cc1c(N2C(=O)[C@@H]3[C@H](O)CCN3C2=O)ccc(C#N)c1Cl	none
CCOc1ccc(CN2C3CCC2Cc2c(nc(C)[nH]c2=O)C3)cc1 (stereo not given)	none
c1cncc(C2CCCN2)c1 (stereo not given)	none
COCCN1CCN(Cc2nccs2)Cc2ccc(C)nc21	none
Cc1cc(OC(=O)N(C)C)nc(-c2cccs2)n1	none
N#Cc1ccc(N2CC3(CCN(Cc4cccnc4)C3)C2)nc1	none
O=C(O)CN1CCC2(CC(c3ncccc3F)CO2)C1 (stereo not given)	none
O=C1CO[C@H]2CNC[C@@H]2N1CC1CCCC1	none
C=CCN1CC[C@@H]2[C@@H]1CCN2c1ncc(F)cn1	none
CCO[C@@H]1CC[C@@H]2[C@H]1OCCN2Cc1cc(C)on1	none
O=C(O)CNC(=O)c1c(O)c2ccccc2n(Cc2ccccc2)c1=O	none
CCC(CO)NC1CC(C)N(C)CC1C (stereo not given)	none
CCOC(C(=O)OCCCN1CCCCCC1)(c1ccccc1)c1ccccc1	Tg IFNy HTS -80
COc1ccc(NC(=O)c2c(O)c3cccnc3n(Cc3ccccc3)c2=O)cc1	none
CN1CCc2cc(O)cc3c2[C@H]1Cc1ccc(O)c(O)c1-3	none
O=C(Nc1cc(F)ccc1F)c1cc2cccnc2n(Cc2ccc(F)cc2)c1=O	none
O=C1COC2(CNCCOC2)CN1CC1CC1 (stereo not given)	none
O=C(NC(=S)Nc1cc(C(F)(F)F)cc(C(F)(F)F)c1)Oc1ccccc1	Tg IFNy HTS -98
CCS(=O)(=O)NCC[C@@]12CCO[C@@H]1CCN(Cc1cccnc1)C2	none
CCc1c(C(=O)OC)ncc2[nH]c3cc(OC)c(OC)cc3c12	none
CCO[C@H]1CC[C@@H]2[C@H]1OCCN2Cc1cc(C)on1	Tg IFNy HTS -81
COCCN1CCCC12CCCN(C(=O)c1ccno1)C2 (stereo not given)	none
O=C(Nc1ccc(F)c(F)c1)c1cc2cccnc2n(Cc2ccc(F)cc2)c1=O	none
COc1ccc(OC)c(NC(=O)c2nc(C)n(C3CCN(C)CC3)c2C)c1	none
CCN1CCC2(CC1)CC(Oc1ccccc1)CO2 (stereo not given)	none
Cc1cc(C)c(NC(=O)c2cc3cccnc3n(Cc3ccc(F)cc3)c2=O)c(C)c1	Tg IFNy HTS -78
C[N+]12CCC(CC1)C(OC(=O)C(O)(c1ccccc1)c1ccccc1)C2 (stereo not given)	none
C=CCN1CCOCC2(C1)CN(C(=O)c1ccnnc1)CCO2 (stereo not given)	none
CC(=O)OC1CN2CCC1CC2 (stereo not given)	none
